Screening data deposited in PubChem BioAssay by several laboratories.
The list is not random: actives were taken first. Their share in the collection is about 3.8%.
pPAFAH inh: inhibitors of human plasma PAF acetylhydrolase (pPAFAH); Q13093; recombinant pPAFAH, FP-rhodamine probe fluorescence polarization; inhibition, % at 3.39 µM; actives 1.5% (n = 330,000);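 active = inhibition above the mean inhibition across the screen plus 3 SD, cut at about 25% in these data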;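 note: inhibitors block binding of the rhodamine activity-based probe so polarization drops; 0% = enzyme with DMSO and 100% = wells lacking pPAFAH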
PAFAH1B3 FP inh: blocks human PAF acetylhydrolase 1B catalytic subunit 3; AID 492972; inhibition, % at 3.39 µM; actives 0.28% (n = 340,000); Q15102; recombinant PAFAH1B3, FP-rhodamine probe, fluorescence polarization;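 active = inhibition above the screen-wide average of all tested compounds plus 3 SD, cut at about 25% in these data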;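 note: 0% = enzyme with DMSO only and 100% = wells lacking PAFAH1B3 protein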
PAFAH2 FP inh: PAFAH2 (human) inhibition. actives 0.99% (n = 340,000). recombinant PAFAH2, FP-rhodamine activity probe, fluorescence polarization. inhibition, % at 3.39 µM. Q99487. AID 492956;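 active = inhibition above the mean over all tested compounds plus 3 SD, cut at about 30% in these data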;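 note: inhibitors block probe labeling of enzyme so polarization drops; 0% = enzyme with DMSO and 100% = wells lacking PAFAH2 protein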
M18AAP inhibitor: PfM18AAP enzyme inhibition; recombinant PfM18AAP, H-Glu-NHMec fluorogenic cleavage; inhibition, % at 7.35 µM; actives 1.2% (n = 290,000); AID 1822;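 active = inhibition above the campaign mean inhibition over all tested compounds plus 3 SD, cut at about 28% in these data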;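 note: 0% = plate median of test compound wells and 100% = 2 mM ZnCl2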
Pemphigus Ab inh: human desmoglein-3 autoantibody binding inhibition; P32926; DSG3-coupled beads, scFv-anti-DSG3-GFP binding, flow cytometry; stronger effect = lower value; binding (percent of control), % at 10 µM; actives 0.48% (n = 310,000); AID 588358;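 active = binding more than 3 SD below its plate's average and above zero; inconclusive = below that plate limit but binding exactly zero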;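 note: hits lower antibody fragment binding to DSG3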
PAFAH1B2 FP inh: inhibitors of human PAFAH1B2. recombinant PAFAH1B2, FP-rhodamine activity probe, fluorescence polarization. inhibition, % at 3.39 µM. actives 1.2% (n = 340,000). AID 492953;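 active = inhibition above the mean of all tested compounds plus 3 SD, cut at about 24% in these data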;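 note: 0% = enzyme with DMSO and 100% = wells lacking PAFAH1B2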
PAFAH2 FP conf: confirmation of human PAFAH2 inhibitors. shares compounds with PAFAH2 FP inh. recombinant PAFAH2, FP-rhodamine activity probe, fluorescence polarization. inhibition, % at 3.39 µM. actives 65% (n = 2,300);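 active = mean inhibition over three repeats above a set limit taken from the earlier primary screen, cut at about 30% in these data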;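 note: inhibitor blocks binding of rhodamine activity probe so polarization falls; 0% = enzyme with DMSO and 100% = wells lacking PAFAH2 protein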
An asterisk follows results filed as active.

Screening Cc1nnc(SCC(=O)Nc2nccs2)o1 returned pPAFAH inh -0.5, PAFAH1B3 FP inh 4.4, PAFAH2 FP inh -4.8, M18AAP inhibitor 2.1 and PAFAH1B2 FP inh -0.2.
CCCSc1nnc(CNS(=O)(=O)c2ccc(C)cc2)n1C was read as pPAFAH inh 6.9, PAFAH1B3 FP inh 14.7, PAFAH2 FP inh -5.9, M18AAP inhibitor 2.3, Pemphigus Ab inh 103.0 and PAFAH1B2 FP inh 3.9.
Screening O=C(Nc1ccccc1Cc1ccccc1)c1ccccc1NS(=O)(=O)c1ccc(Cl)s1 returned pPAFAH inh 16.4, PAFAH1B3 FP inh 2.8, PAFAH2 FP inh 9.6, M18AAP inhibitor -1.4, Pemphigus Ab inh 112.8 and PAFAH1B2 FP inh 2.4.
`Cc1cc(C)cc(NC(=O)COC(=O)c2n[nH]c3ccccc23)c1` gave pPAFAH inh -10.1, PAFAH1B3 FP inh 5.1, PAFAH2 FP inh 69.7*, M18AAP inhibitor 1.1, Pemphigus Ab inh 114.5, PAFAH1B2 FP inh 3.0 and PAFAH2 FP conf 64.9*.
For Cc1ccc(S(=O)(=O)c2cc(OC(=O)c3ccco3)ccc2OC(=O)c2ccco2)cc1 the results were pPAFAH inh 0.5, PAFAH1B3 FP inh 0.0, PAFAH2 FP inh 8.8, M18AAP inhibitor -5.8, Pemphigus Ab inh 100.1 and PAFAH1B2 FP inh 3.2.
Screening Cn1c(C(=O)OCC(=O)NCc2ccco2)cc2sccc21 returned pPAFAH inh 14.3, PAFAH1B3 FP inh 19.2, PAFAH2 FP inh 45.2*, M18AAP inhibitor 1.0, Pemphigus Ab inh 99.0, PAFAH1B2 FP inh -5.4 and PAFAH2 FP conf 22.3.
Screening O=C(NNC(=O)c1nn(-c2ccc(F)cc2)ccc1=O)c1ccccc1Cl returned pPAFAH inh -2.5, PAFAH1B3 FP inh 9.8, PAFAH2 FP inh 6.2, M18AAP inhibitor 5.3, Pemphigus Ab inh 111.8 and PAFAH1B2 FP inh -1.4.
Screening CCCCNC(=O)c1onc(CSc2ccccc2C)c1C(=O)O returned pPAFAH inh 4.3, PAFAH1B3 FP inh 8.1, PAFAH2 FP inh 30.1*, M18AAP inhibitor -0.3, Pemphigus Ab inh 105.9, PAFAH1B2 FP inh 11.9 and PAFAH2 FP conf 35.2*.
`CCN(c1ccccc1)S(=O)(=O)c1ccc(OC)c(OC)c1` gave pPAFAH inh 2.1, PAFAH1B3 FP inh 0.4, PAFAH2 FP inh -3.6, M18AAP inhibitor -2.9, Pemphigus Ab inh 100.1 and PAFAH1B2 FP inh 8.6.
CCCNC(=O)COC(=O)c1ccc(OCC(=O)Nc2ccccc2OC)c(OC)c1 was read as pPAFAH inh -2.0, PAFAH1B3 FP inh -6.0, PAFAH2 FP inh 51.4*, M18AAP inhibitor -4.2, Pemphigus Ab inh 97.2, PAFAH1B2 FP inh 0.0 and PAFAH2 FP conf 44.8*.
For COCc1nnc(NC(=O)C23CC4CC(CC(C4)C2)C3)s1 the results were PAFAH1B3 FP inh 1.6, PAFAH2 FP inh 1.0, Pemphigus Ab inh 94.7 and PAFAH1B2 FP inh 19.4.
Screening CC1=C(C(=O)Nc2ccccc2)C(c2cccs2)NC(=O)N1 (configuration not stated) returned pPAFAH inh 6.9, PAFAH1B3 FP inh 1.5, PAFAH2 FP inh -1.6, M18AAP inhibitor -12.0, Pemphigus Ab inh 105.9 and PAFAH1B2 FP inh 5.1.
Screening CCOc1cc(C(=O)OCC(=O)Nc2cc(C)on2)ccc1OCC(C)C returned pPAFAH inh -0.1, PAFAH1B3 FP inh 6.7, PAFAH2 FP inh 32.5*, M18AAP inhibitor 6.3, Pemphigus Ab inh 79.0, PAFAH1B2 FP inh 0.5 and PAFAH2 FP conf 29.2.
`CCN(CC)C(=O)CN1C(=O)/C(=C/c2ccccc2)SC1=S` gave pPAFAH inh -0.6, PAFAH1B3 FP inh 4.8, PAFAH2 FP inh -2.0, M18AAP inhibitor -3.5, Pemphigus Ab inh 99.1 and PAFAH1B2 FP inh 6.3.
For Cc1noc(C)c1COc1ccc(C(=O)OCC(=O)NCc2ccccc2Cl)cc1 the results were pPAFAH inh 12.3, PAFAH1B3 FP inh 1.7, PAFAH2 FP inh 76.3*, M18AAP inhibitor -0.9, Pemphigus Ab inh 102.2, PAFAH1B2 FP inh 4.0 and PAFAH2 FP conf 74.4*.
`O=C(c1ccco1)N1CCN(S(=O)(=O)c2cc(Cl)ccc2Cl)CC1` gave pPAFAH inh 3.7, PAFAH1B3 FP inh 10.7, PAFAH2 FP inh -2.4, M18AAP inhibitor -3.6, Pemphigus Ab inh 104.6 and PAFAH1B2 FP inh 6.6.
`Cc1ccccc1Oc1ccc2c(c1)[C@@H]1C[C@H]3[C@@H](C(=O)N1CC2)[C@H](C)ON3C` gave PAFAH1B3 FP inh 6.6, PAFAH2 FP inh 3.4, Pemphigus Ab inh 115.4 and PAFAH1B2 FP inh -1.6.
Screening O=C(COC(=O)C1=Cc2ccccc2OC1)NCc1ccccc1 returned pPAFAH inh 2.7, PAFAH1B3 FP inh 0.0, PAFAH2 FP inh 31.4*, Pemphigus Ab inh 102.6, PAFAH1B2 FP inh 1.7 and PAFAH2 FP conf 23.4.
Clc1ccc2oc(SCc3cccnc3)nc2c1 was read as pPAFAH inh 6.4, PAFAH1B3 FP inh 3.2, PAFAH2 FP inh 0.5, M18AAP inhibitor -10.8, Pemphigus Ab inh 96.0 and PAFAH1B2 FP inh 4.2.
Screening O=C(COC(=O)C1CC2C=CC1C2)Nc1ccc([N+](=O)[O-])cc1 (configuration not stated) returned pPAFAH inh 20.1, PAFAH1B3 FP inh 2.0, PAFAH2 FP inh 56.7*, Pemphigus Ab inh 98.6, PAFAH1B2 FP inh 9.8 and PAFAH2 FP conf 53.9*.
For CC1CCC(C(C)C)C(OC(=O)COC(=O)c2ccc(N)cc2)C1 (configuration not stated) the results were pPAFAH inh 7.1, PAFAH1B3 FP inh -3.7, PAFAH2 FP inh 53.5*, M18AAP inhibitor -10.4, Pemphigus Ab inh 102.3, PAFAH1B2 FP inh 14.8 and PAFAH2 FP conf 33.8*.
For O=C(COC(=O)C1C2CC3OC(=O)C1C3C2)Nc1ccc(F)cc1 (configuration not stated) the results were pPAFAH inh 2.8, PAFAH1B3 FP inh 11.9, PAFAH2 FP inh 77.8*, M18AAP inhibitor 1.0, PAFAH1B2 FP inh -5.7 and PAFAH2 FP conf 68.8*.
For O=C(COC(=O)c1ccc(Cl)nc1)Nc1ccc(Cl)cc1 the results were PAFAH1B3 FP inh 3.8, PAFAH2 FP inh 36.0*, Pemphigus Ab inh 99.0, PAFAH1B2 FP inh 3.3 and PAFAH2 FP conf 32.8*.
For Cc1ccc(C(=O)c2ccccc2C(=O)OCC(=O)NCCc2ccc(Cl)cc2Cl)cc1 the results were pPAFAH inh 1.9, PAFAH1B3 FP inh 3.4, PAFAH2 FP inh 46.0*, M18AAP inhibitor -1.6, Pemphigus Ab inh 102.4, PAFAH1B2 FP inh 5.3 and PAFAH2 FP conf 48.9*.
O=C(COC(=O)/C=C/c1ccccc1Cl)NCCc1ccc(Cl)cc1Cl was read as pPAFAH inh 6.4, PAFAH1B3 FP inh 6.1, PAFAH2 FP inh 66.3*, M18AAP inhibitor 1.6, Pemphigus Ab inh 99.7, PAFAH1B2 FP inh 0.6 and PAFAH2 FP conf 52.2*.
O=C(COC(=O)/C=C/c1ccccc1)NCCC1=CCCCC1 was read as pPAFAH inh 8.7, PAFAH1B3 FP inh -0.3, PAFAH2 FP inh 45.6*, M18AAP inhibitor 7.2, Pemphigus Ab inh 85.9, PAFAH1B2 FP inh 3.7 and PAFAH2 FP conf 44.4*.
`Cc1ccccc1NC(=O)Cc1nc(COC(=O)Cc2cccc(C(F)(F)F)c2)cs1` gave Pemphigus Ab inh 92.6.
`Cc1nc(C)c(C(=O)OCC(=O)NCCc2ccc(F)cc2)s1` gave PAFAH1B3 FP inh -0.7, PAFAH2 FP inh 30.9*, Pemphigus Ab inh 100.5, PAFAH1B2 FP inh 4.7 and PAFAH2 FP conf 23.0.
